The list is not random: actives were taken first. Their share in the collection is about 6.8%.
C diff growth = C. difficile growth inhibitors, primary screen, HTS. Clostridium difficile clinical isolate growth, OD600, 24 h; active compounds read low. growth activity, negative = inhibition, % at 16 µg/mL (by protocol). 0.25% of 86,000 active;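 active = mean growth activity at or below -80% and every replicate also at or below -80%; inconclusive = mean at or below -80% but some replicate above -80%; inactive = mean growth activity above -80%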;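 also: 0% = DMSO wells and -100% = levofloxacin 16 µg/mL wells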
Pf Dd2 growth = P. falciparum Dd2 growth inhibitors, primary screen, SYBR Green fluorescence, single dose replicates | 72 h; active compounds read low | activity change, % at 10 µM | 2.3% of 94,000 active | AID 1159554, 2015; in the data active = activity change below about -80%; inconclusive = no clear call, values can overlap the other calls
T cruzi growth-1 = T. cruzi intracellular proliferation inhibitors, primary screen, cell-based, beta-gal Tulahuen parasites, NIH3T3 host, luminescence | T. cruzi beta-gal in NIH3T3, GalScreen luminescence, 90 h | inhibition, % at 8.34 µM | 5.9% of 77,000 active;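 active = mean inhibition above about 93%, with at least 55% of replicates each passing it, limit read from the data, passing the limit was not always enough; inconclusive = only one of those two conditions holds; inactive = neither condition holds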
T cruzi growth-2 = T. cruzi intracellular proliferation inhibitors, confirmation, cell-based, NIH3T3 host, beta-gal parasite, luminescence, cherry-pick; 72% of 5,600 active; inhibition, % at 8.35 µM; T. cruzi beta-gal in NIH3T3, GalScreen luminescence, 90 h; AID 651739, 2012; shares compounds with T cruzi growth-1;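 active = mean replicate inhibition above about 95% and at least 55% of replicates individually reaching it, limit read from the data; inconclusive = only one of the two criteria is met; inactive = neither criterion is met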
T cruzi growth-3 = inhibitors of intracellular T. cruzi replication, confirmation, NIH3T3 host cells, beta-gal parasites, cherry-pick, set 2 | AID 651740, 2012 | T. cruzi beta-gal in NIH3T3, GalScreen luminescence, 90 h | shares compounds with T cruzi growth-1 | inhibition, % at 2.09 µM | 21% of 5,600 active;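 active = mean inhibition above about 95%, with at least 55% of replicates also reaching it, limit read from the data; inconclusive = meets just one of the two conditions; inactive = meets neither condition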;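 also: plate controls were neutral control median for no effect and positive control median for full effect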
3T3 cytotox = cytotoxicity in mouse NIH/3T3 fibroblasts, confirmation, cytotoxicity control for T. cruzi proliferation inhibitor project, cell-based, cherry-pick, single point; 14% of 5,600 active; cytotoxicity (signal decrease), % at 8.35 µM; shares compounds with T cruzi growth-1; NIH/3T3 viability, CellTiter-Glo ATP luminescence, 90 h;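 active = mean signal decrease across replicates above about 35% based on untreated-well scatter, with enough replicates individually passing, limit read from the data; inconclusive = no rule stated though some were filed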;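 also: 0% = median of neutral control wells and 100% = median of positive control wells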
NIH3T3 tox 2 = NIH/3T3 fibroblast cytotoxicity, confirmation, cytotoxicity control, cell-based, cherry-pick, single point, set 2. NIH/3T3 viability, CellTiter-Glo ATP luminescence, 90 h. shares compounds with T cruzi growth-1. inhibition, % at 24.9 µM. 56% of 5,600 active;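 active = mean loss of cell viability signal at or above a set limit, and enough replicates individually reaching it; inconclusive = meets only the mean limit or only the replicate share; inactive = meets neither condition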;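 also: 0% = median of neutral control wells and 100% = median of positive control wells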
The depositor's hits bear a star; ? = inconclusive; . = no result given.

SMILES | C diff growth | Pf Dd2 growth | T cruzi growth-1 | T cruzi growth-2 | T cruzi growth-3 | 3T3 cytotox | NIH3T3 tox 2
O=C(c1cccc(F)c1)N1CCCCN2[C@@H](CO)[C@H](c3ccc(-c4ccccc4)cc3)[C@@H]2C1 | 25 | -11 | 103* | 105* | 53 | 24 | 91*
CCC(=O)N1CCC2(CC1)CN(Cc1cccc(Cl)c1)[C@@H](CO)c1[nH]c3cc(OC)ccc3c12 | 0 | -77 | . | . | . | . | .
COc1ccc(S(=O)(=O)Nc2ccc3c(c2)C(=O)N([C@@H](C)CO)C[C@@H](C)[C@H](CN(C)S(=O)(=O)c2ccc(C)cc2)OCCCC[C@H](C)O3)cc1 | . | -67 | . | . | . | . | .
C[C@@H]1CN([C@@H](C)CO)C(=O)c2cc(NS(C)(=O)=O)ccc2O[C@H]1CN(C)S(=O)(=O)c1cccs1 | . | 23 | 67 | . | . | . | .
C/C=C/c1ccc2c(c1)O[C@H](CN(C)C(=O)c1ccncc1)[C@@H](C)CN([C@H](C)CO)S2(=O)=O | 2 | 4 | 61 | . | . | . | .
C/C=C/c1ccc2c(c1)O[C@@H](CN(C)C(=O)Nc1ccc(F)cc1)[C@@H](C)CN([C@H](C)CO)S2(=O)=O | 8 | -16 | 6 | . | . | . | .
C[C@@H]1CN([C@@H](C)CO)C(=O)c2cc(-c3cccnc3)cnc2O[C@@H]1CN(C)C(=O)c1cccc(F)c1 | 4 | 11 | 18 | . | . | . | .
Cc1ccc(S(=O)(=O)N(C)C[C@H]2OCCCC[C@H](C)Oc3ccc(NC(=O)Cc4ccccc4)cc3C(=O)N([C@H](C)CO)C[C@@H]2C)cc1 | . | -76 | 43 | . | . | . | .
COc1ccccc1-c1ccc2c(c1)O[C@@H](CN(C)S(=O)(=O)c1ccc(C)cc1)[C@@H](C)CN([C@H](C)CO)S2(=O)=O | 11 | -46 | 126* | 103* | 87 | 24 | 37*
CCCN(C)C[C@H]1Oc2cc(-c3cccc(F)c3)ccc2S(=O)(=O)N([C@H](C)CO)C[C@H]1C | 5 | -67 | . | . | . | . | .
COc1ccc2c3c([nH]c2c1)[C@H](CO)N(Cc1ccccc1)CC31CCN(S(=O)(=O)c2ccc(C)cc2)CC1 | 1 | -54 | . | . | . | . | .
O=C(NCC1CCCCC1)[C@H]1[C@H](CO)[C@H]2Cn3c(ccc(-c4cccnc4)c3=O)[C@@H]1N2 | -4 | 33 | . | . | . | . | .
COCC(=O)N(C)C[C@H]1Oc2cc(C#Cc3ccccc3)ccc2S(=O)(=O)N([C@H](C)CO)C[C@@H]1C | 3 | -62 | 50 | . | . | . | .
Cc1noc(C)c1S(=O)(=O)N(C)C[C@H]1Oc2c(NS(=O)(=O)c3ccccc3)cccc2C(=O)N([C@@H](C)CO)C[C@H]1C | -8 | -11 | 6 | . | . | . | .
COc1ccc2c3c(n(C)c2c1)[C@@H](CO)N(C)CC31CN(C(=O)c2ccc3c(c2)OCO3)C1 | 2 | -43 | . | . | . | . | .
C[C@@H]1CCCCO[C@H](CN(C)C(=O)Nc2cccc3ccccc23)[C@@H](C)CN([C@H](C)CO)C(=O)c2cc(NS(=O)(=O)c3cn(C)cn3)ccc2O1 | -3 | -14 | 6 | . | . | . | .
C[C@@H]1CCCCO[C@H](CN(C)C(=O)CCC(F)(F)F)[C@@H](C)CN([C@H](C)CO)C(=O)c2cc(NS(=O)(=O)c3ccc(Cl)cc3)ccc2O1 | -14 | -22 | 88 | . | . | . | .
COc1ccc(NC(=O)Nc2cccc3c2O[C@@H](CN(C)Cc2ccc(Cl)c(Cl)c2)[C@H](C)CN([C@@H](C)CO)C3=O)cc1 | 5 | -36 | 116* | 99* | 102* | 14 | 53*
CC(C)CC#Cc1ccc2c(c1)O[C@H](CN(C)Cc1ccc3c(c1)OCO3)[C@@H](C)CN([C@H](C)CO)S2(=O)=O | 12 | -74 | . | . | . | . | .
COc1ccc(NC(=O)N2CCCCN3[C@H](CO)[C@@H](c4ccc(-c5ccccc5C)cc4)[C@@H]3C2)cc1 | 29 | -31 | 51 | . | . | . | .
N#C[C@@H]1[C@@H](c2ccc(C3=CCCCC3)cc2)[C@H](CO)N1C(=O)c1cccc(F)c1 | 23 | 15 | 100* | 88 | 33 | 5 | 76*
Cc1ccc(-c2ccc3c(c2)O[C@@H](CN(C)Cc2ccncc2)[C@@H](C)CN([C@H](C)CO)S3(=O)=O)cc1 | 1 | -62 | 123* | 97* | 101* | 26 | 94*
COc1ccccc1NC(=O)N1CCCCN2[C@H](CO)[C@@H](c3ccc(C#CC4CC4)cc3)[C@@H]2C1 | 13 | -45 | . | . | . | . | .
CCCC#Cc1ccc2c(c1)O[C@H](CN(C)Cc1ccc3c(c1)OCO3)[C@H](C)CN([C@H](C)CO)S2(=O)=O | 13 | ? | 130* | 100* | 110* | 6 | 104*
C[C@@H]1CN([C@@H](C)CO)C(=O)c2c(c3ccccc3n2C)-c2ccccc2CO[C@H]1CN(C)C(=O)Nc1ccc2c(c1)OCO2 | -1 | -82* | 105* | 85 | 33 | 13 | 15
SMILES | C diff growth | Pf Dd2 growth | T cruzi growth-1 | T cruzi growth-2 | T cruzi growth-3 | 3T3 cytotox | NIH3T3 tox 2
C[C@H]1CCCCO[C@@H](CN(C)C(=O)Nc2ccc(C(F)(F)F)cc2)[C@@H](C)CN([C@@H](C)CO)C(=O)c2cc(NC(=O)Nc3ccc4c(c3)OCO4)ccc2O1 | 3 | -8 | 121* | 105* | 109* | -5 | 4
COc1cccc(-c2ccc([C@H]3[C@@H](CO)N4CCCCN(C(=O)c5ccc(F)cc5)C[C@H]34)cc2)c1 | 3 | -38 | 108* | 108* | 94 | -18 | 104*
Cn1cnc(CCNC(=O)C[C@@H]2CC[C@@H]3[C@H](COC[C@H](O)CN3C(=O)Nc3ccc(C(F)(F)F)cc3)O2)c1 | 25 | -16 | 107* | 45 | -42 | 19 | 24
COCC#Cc1ccc2c(c1)O[C@@H](CN(C)Cc1ccncc1)[C@H](C)CN([C@@H](C)CO)S2(=O)=O | -1 | -8 | ? | 94 | 97* | 2 | 65*
C/C=C/c1cnc2c(c1)C(=O)N([C@@H](C)CO)C[C@H](C)[C@H](CN(C)S(=O)(=O)c1cn(C)cn1)O2 | -4 | 0 | . | . | . | . | .
CCCNC(=O)[C@@H]1[C@@H](CO)[C@@H]2Cn3c(ccc(-c4ccccc4F)c3=O)[C@@H]2N1CCC | 6 | 2 | 30 | . | . | . | .
Cc1ccc(S(=O)(=O)Nc2ccc3c(c2)C(=O)N([C@H](C)CO)C[C@@H](C)[C@@H](CN(C)S(=O)(=O)c2ccc(F)cc2)OCCCC[C@H](C)O3)cc1 | -3 | -56 | . | . | . | . | .
Cc1noc(C)c1S(=O)(=O)Nc1ccc2c(c1)CC(=O)N([C@H](C)CO)C[C@H](C)[C@@H](CN(C)Cc1ccc(C(F)(F)F)cc1)O2 | 2 | -6 | 89 | . | . | . | .
Cc1ccc(S(=O)(=O)N(C)C[C@H]2OCCCC[C@@H](C)Oc3ccc(NC(=O)C4CCCCC4)cc3C(=O)N([C@H](C)CO)C[C@H]2C)cc1 | -1 | -71 | 47 | . | . | . | .
CNC[C@@H]1Oc2c(NC(=O)Nc3ccc(C(F)(F)F)cc3)cccc2C(=O)N([C@H](C)CO)C[C@H]1C | 10 | -18 | 54 | . | . | . | .
CC(C)NC(=O)N(C)C[C@H]1Oc2ccc(NS(=O)(=O)c3ccc(Cl)cc3)cc2CC(=O)N([C@H](C)CO)C[C@H]1C | -1 | 5 | 31 | . | . | . | .

High-throughput results (PubChem)
